Assay results taken from the supplement of paper PMC8975748.
Structures can show the parent of a compound that is named as a salt.

These molecules were tested on Saccharomyces cerevisiae BY4741 SeMeCo community (assay: z-score of subpopulation abundance vs DMSO median, subpopulation auxotrophic for LM; higher = larger share of this subpopulation than in DMSO controls). Conditions: 10 µM; 24 h; SM minimal medium; subpopulation (auxotrophy): LM.
Experimental: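 Fluorescent four-plasmid SeMeCo (self-establishing metabolically cooperating S. cerevisiae BY4741 community; plasmids pH-mRuby2, pL-mWasabi, pU-eCFP, pM-TagRFP657) was grown 24 h in minimal SM medium with each Selleck FDA-approved drug at 10 µM in 384-well plates. Cells were fixed and imaged by high-content confocal microscopy. For each auxotrophic subpopulation (and the prototroph), a z-score gives the deviation from the DMSO vehicle-control population median.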
In the case of `C/C(=C\C(=O)OCCCCCCCCC(=O)O)C[C@@H]1OC[C@H](C[C@@H]2O[C@H]2[C@@H](C)[C@H](C)O)[C@@H](O)[C@H]1O` [Mupirocin calcium], the “z-score of subpopulation abundance” value is reported as -0.21.
In the case of `Cc1nc(=O)c2cc(CN(C)c3ccc(C(=O)N[C@@H](CCC(=O)O)C(=O)O)s3)ccc2[nH]1` [Raltitrexed], the “z-score of subpopulation abundance” value is reported as -0.75.
For `CC(C)c1nc(N(C)S(C)(=O)=O)nc(-c2ccc(F)cc2)c1/C=C/[C@@H](O)C[C@@H](O)CC(=O)O` [Rosuvastatin Calcium], the “z-score of subpopulation abundance” value was -1.44.
For `Nc1nc2[nH]cc(CCc3ccc(C(=O)N[C@@H](CCC(=O)O)C(=O)O)cc3)c2c(=O)[nH]1` [Pemetrexed Disodium Hydrate], the “z-score of subpopulation abundance” value was -3.99.
For `O=C(O)c1cn(-c2ccc(F)cc2)c2cc(N3CCNCC3)c(F)cc2c1=O` [Sarafloxacin HCl], the “z-score of subpopulation abundance” value was 0.08.
For `COc1c(N2C[C@@H]3CCCN[C@@H]3C2)c(F)cc2c(=O)c(C(=O)O)cn(C3CC3)c12` [Moxifloxacin HCl], the “z-score of subpopulation abundance” value was 2.74.
`Cn1c(=O)c2c(ncn2CC2OCCO2)n(C)c1=O` [Doxofylline] was tested, and the “z-score of subpopulation abundance” value was 0.49.
`CC(C)(O/N=C(\C(=O)N[C@@H]1C(=O)N2C(C(=O)[O-])=C(C[n+]3ccccc3)CS[C@H]12)c1csc(N)n1)C(=O)O` [Ceftazidime] was tested, and the “z-score of subpopulation abundance” value was -0.09.
`CCN(CC)CCNC(=O)c1cc(S(C)(=O)=O)ccc1OC` [Tiapride Hydrochloride] was tested, and the “z-score of subpopulation abundance” value was 0.55.
For `C1CCN2C[C@@H]3C[C@@H](CN4CCCC[C@@H]34)[C@H]2C1` [(-)-Sparteine Sulfate], the “z-score of subpopulation abundance” value was -0.13.
In the case of `C[C@@H](c1nc(-c2ccc(C#N)cc2)cs1)[C@](O)(Cn1cncn1)c1cc(F)ccc1F` [Isavuconazole], the “z-score of subpopulation abundance” value is reported as 1.61.
In the case of `O=c1c(-c2ccc(O)cc2)coc2c([C@@H]3O[C@H](CO)[C@@H](O)[C@H](O)[C@H]3O)c(O)ccc12` [Puerarin], the “z-score of subpopulation abundance” value is reported as -0.04.
With `CN(C)CCn1nnnc1SCC1=C(C(=O)O)N2C(=O)[C@@H](NC(=O)Cc3csc(N)n3)[C@H]2SC1` [Cefotiam hydrochloride] the “z-score of subpopulation abundance” value was 1.06.
In the case of `CC1(C)S[C@@H]2[C@H](NC(=O)[C@H](N)c3ccc(O)cc3)C(=O)N2[C@H]1C(=O)O` [Amoxicillin], the “z-score of subpopulation abundance” value is reported as -0.13.
With `Cc1ccnc(NS(=O)(=O)c2ccc(N)cc2)n1` [Sulfamerazine] the “z-score of subpopulation abundance” value was 0.88.
In the case of `Cc1cc(NS(=O)(=O)c2ccc(N)cc2)no1` [Sulfamethoxazole], the “z-score of subpopulation abundance” value is reported as 0.08.
For `Clc1ccc(C(Cn2ccnc2)OCc2csc3c(Cl)cccc23)c(Cl)c1` (stereo not given) [Sertaconazole nitrate], the “z-score of subpopulation abundance” value was -3.39.
With `O=C(O)c1cc(/N=N/c2ccc(O)c(C(=O)O)c2)ccc1O` [Olsalazine Sodium] the “z-score of subpopulation abundance” value was -0.58.
`CCN(CC)CC#CCOC(=O)C(O)(c1ccccc1)C1CCCCC1` (stereo not given) [Oxybutynin] was tested, and the “z-score of subpopulation abundance” value was -0.42.
`CCC1(C)CC(=O)NC1=O` (stereo not given) [Ethosuximide] was tested, and the “z-score of subpopulation abundance” value was -0.21.
In the case of `CCOc1cc(N)c([N+](=O)[O-])cc1C(=O)NC1CCN(CC2CC=CCC2)CC1` (stereo not given) [Cinitapride Hydrogen Tartrate], the “z-score of subpopulation abundance” value is reported as 0.4.
In the case of `Nc1ccc(S(=O)(=O)Nc2ncccn2)cc1` [Sulfadiazine], the “z-score of subpopulation abundance” value is reported as -0.04.
For `CCCN1CCCC[C@H]1C(=O)Nc1c(C)cccc1C` [Ropivacaine], the “z-score of subpopulation abundance” value was 0.11.
`O=C1C(=O)c2ccccc2C(O)=C1C1CCC(c2ccc(Cl)cc2)CC1` (stereo not given) [Atovaquone] was tested, and the “z-score of subpopulation abundance” value was 1.39.
For `Nc1cc(C(Cl)=C(Cl)Cl)c(S(N)(=O)=O)cc1S(N)(=O)=O` [Clorsulon], the “z-score of subpopulation abundance” value was -0.35.
With `O=c1[nH]cc(F)c(=O)[nH]1` [Fluorouracil (5-Fluoracil, 5-FU)] the “z-score of subpopulation abundance” value was 0.7.
With `CC1(C)S[C@@H]2[C@H](NC(=O)[C@H](N)c3ccccc3)C(=O)N2[C@H]1C(=O)OCOC(=O)[C@@H]1N2C(=O)C[C@H]2S(=O)(=O)C1(C)C` [Sultamicillin] the “z-score of subpopulation abundance” value was 0.38.
In the case of `Cc1c[nH]c(=O)[nH]c1=O` [Thymine], the “z-score of subpopulation abundance” value is reported as -0.22.
With `CCC(C)(Oc1ccc(C2(c3ccc(OC(C)(CC)C(=O)O)cc3)CCCCC2)cc1)C(=O)O` (stereo not given) [Clinofibrate] the “z-score of subpopulation abundance” value was -1.21.
In the case of `CCN1CCCC1CNC(=O)c1cc(S(N)(=O)=O)ccc1OC` (stereo not given) [Sulpiride], the “z-score of subpopulation abundance” value is reported as -0.86.
With `Nc1ccc(S(=O)(=O)Nc2ccccn2)cc1` [Sulfapyridine] the “z-score of subpopulation abundance” value was -0.18.
For `CC[C@H](C)C[C@H](C)CCCCCCCCC(=O)N[C@H]1C[C@@H](O)[C@@H](NCCN)NC(=O)[C@@H]2[C@@H](O)CCN2C(=O)[C@H]([C@H](O)CCN)NC(=O)[C@H]([C@H](O)[C@@H](O)c2ccc(O)cc2)NC(=O)[C@@H]2C[C@@H](O)CN2C(=O)[C@H]([C@@H](C)O)NC1=O` [Caspofungin Acetate], the “z-score of subpopulation abundance” value was 1.23.
`CO/N=C(\C(=O)N[C@@H]1C(=O)N2C(C(=O)O)=C(CSC(=O)c3ccco3)CS[C@H]12)c1csc(N)n1` [Ceftiofur] was tested, and the “z-score of subpopulation abundance” value was -0.51.
`C[C@@H]1CN(c2c(F)c(N)c3c(=O)c(C(=O)O)cn(C4CC4)c3c2F)C[C@H](C)N1` [Sparfloxacin] was tested, and the “z-score of subpopulation abundance” value was 0.37.
In the case of `CC(=O)OCC1=C(C(=O)O)N2C(=O)[C@@H](NC(=O)CSc3ccncc3)[C@H]2SC1` [Cephapirin Benzathine], the “z-score of subpopulation abundance” value is reported as 0.09.
For `Cc1cc(-c2ccc(/N=N/c3ccc4c(S(=O)(=O)O)cc(S(=O)(=O)O)c(N)c4c3O)c(C)c2)ccc1/N=N/c1ccc2c(S(=O)(=O)O)cc(S(=O)(=O)O)c(N)c2c1O` [Evans Blue], the “z-score of subpopulation abundance” value was -5.69.
For `COc1ccc(CN2CCN(C(c3ccc(F)cc3)c3ccc(F)cc3)CC2)c(OC)c1OC` [Lomerizine 2HCl], the “z-score of subpopulation abundance” value was 0.33.
`O=C(O)c1cc(=O)c2c(OCC(O)COc3cccc4oc(C(=O)O)cc(=O)c34)cccc2o1` [Disodium Cromoglycate] was tested, and the “z-score of subpopulation abundance” value was -0.12.
For `CCC[C@@H]1C[C@@H](C(=O)N[C@@H]([C@H]2O[C@H](SC)[C@H](O)[C@@H](O)[C@H]2O)[C@@H](C)O)N(C)C1` [Lincomycin Hydrochloride Monohydrate], the “z-score of subpopulation abundance” value was -0.56.
For `O=C(O)C[C@H](O)C[C@H](O)/C=C/c1c(C2CC2)nc2ccccc2c1-c1ccc(F)cc1` [Pitavastatin Calcium], the “z-score of subpopulation abundance” value was -0.2.
